Laboratory results published in PubChem BioAssay (NCATS).
Inconclusive results are not listed. A call without a number means that no potency is given here. Calls of active or inactive are those of the source. Calls follow the shape of the dose curve; as a rule, active = well fitted inhibition curve with a large enough effect; inconclusive = small, poorly fitted or top-dose-only effect; inactive = flat fitted curve, though single readings scatter.

Columns and labels:
PC26 = assay: qHTS profiling for inhibitors of Plasmodium falciparum proliferation (AID 504749); details: P. falciparum in erythrocytes, SYBR Green DNA, 72 h; series mostly up to 28.7 µM
Method in brief: (§1)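 SYBR Green fluorescence (ex 485 nm, em 535 nm) reports parasite DNA after 72 h compound exposure of infected red cells at 0.3% parasitemia, 2.5% hematocrit; signal normalized to 0.29 uM artemisinin and vehicle wells.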

TAB113 = assay: as above; details: P. falciparum in erythrocytes, SYBR Green DNA, 72 h; series mostly up to 28.7 µM
Method in brief: as §1

W2 = assay: as above; details: P. falciparum in erythrocytes, SYBR Green DNA, 72 h; series mostly up to 28.7 µM
Method in brief: as §1

HEK293 = assay: Cytotoxic Profiling of Annotated Libraries Using Quantitative High-Throughput Screening (AID 1296008); details: Five cell lines viability, CellTiter-Glo ATP luminescence, 48-72 h; max response: hits give low values
Method in brief: (§2)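 Cells exposed to compounds for 48 or 72 hr at 37 degrees Celsius. Viability read as ATP-coupled luminescence with CellTiter-Glo after 10 min at room temperature.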

PC49 = assay: qHTS profiling for inhibitors of Plasmodium falciparum proliferation (AID 504749); details: P. falciparum in erythrocytes, SYBR Green DNA, 72 h; series mostly up to 28.7 µM
Method in brief: as §1

SC27B = assay: as above; details: P. falciparum in erythrocytes, SYBR Green DNA, 72 h; series mostly up to 28.7 µM
Method in brief: as §1

TAB165 = assay: as above; details: P. falciparum in erythrocytes, SYBR Green DNA, 72 h; series mostly up to 28.7 µM
Method in brief: as §1

HaCat = assay: Cytotoxic Profiling of Annotated Libraries Using Quantitative High-Throughput Screening (AID 1296008); details: Five cell lines viability, CellTiter-Glo ATP luminescence, 48-72 h; max response: hits give low values
Method in brief: as §2

TAB109 = assay: qHTS profiling for inhibitors of Plasmodium falciparum proliferation (AID 504749); details: P. falciparum in erythrocytes, SYBR Green DNA, 72 h; series mostly up to 28.7 µM
Method in brief: as §1
Also: nearly all actives have a fitted effect of over 60% in size.
Potency is read from the fitted curve at half-maximal effect.

Structure (SMILES) | Potency (PC26) | Potency (TAB113) | Potency (W2) | max response (HEK293) | Potency (PC49) | Potency (SC27B) | Potency (TAB165) | outcome (HaCat) | Potency (TAB109) | Potency (HEK293) | Potency (HaCat) | max response (HaCat)
CN(C)CCOC(c1ccc(Cl)cc1)c1ccccn1 (stereo not drawn) | inactive | inactive | 1.07 µM (active) | -23.8% (inactive) |  |  |  |  |  |  |  | 
CC(C)(C)CC(C)(C)c1ccc(O)c(-n2nc3ccccc3n2)c1 | inactive | 10 µM (active) | 6.01 µM (active) | -0.0454% (inactive) | 10 µM (active) | 11.2 µM (active) | 12.6 µM (active) | inactive |  |  |  | 
O=c1[nH]c(=O)n([C@H]2C[C@H](O)[C@@H](CO)O2)cc1F | inactive | inactive | inactive |  | inactive | inactive | inactive |  | inactive | 0.0299 µM (active) | 0.0084 µM (active) | 
Oc1c(Cl)cc(Cl)c(Cl)c1Cc1c(O)c(Cl)cc(Cl)c1Cl |  | 12.6 µM (active) |  |  | 8.91 µM (active) | 10 µM (active) | 7.94 µM (active) |  | 11.2 µM (active) | 8.41 µM (active) |  | 
CNCCCCOc1ccccc1Cc1ccccc1 |  |  | 1.35 µM (active) |  | 5.01 µM (active) |  |  |  | 4.47 µM (active) | 15 µM (active) |  | -10% (inactive)
CCOc1ccccc1OCCN[C@H](C)Cc1ccc(OC)c(S(N)(=O)=O)c1 | inactive | inactive |  | -5.03% (inactive) | inactive | inactive | inactive | inactive | inactive |  |  | 
CCOc1cc(OCC)c(C(=O)CCC(=O)O)cc1OCC | inactive | inactive | inactive | -0.0497% (inactive) | inactive | inactive | inactive | inactive | inactive |  |  | 
Cc1ccc(S(=O)(=O)NC(=O)NC2CCCC2)cc1 | inactive | inactive | inactive | -5.76% (inactive) | inactive | inactive | inactive |  | inactive |  |  | 2.64% (inactive)
CCCCCCCCCCCCCC[N+](C)(C)Cc1ccccc1 | 5.36 µM (active) | 6.31 µM (active) | 4.26 µM (active) |  | 7.94 µM (active) | 7.94 µM (active) | 5.62 µM (active) |  | 7.94 µM (active) | 2.99 µM (active) | 11.9 µM (active) | 
CC(=O)Nc1ccc(CC(=O)O)cc1 | inactive | inactive | inactive | 0.0311% (inactive) | inactive | inactive | inactive | inactive | inactive |  |  | 
CC(=O)OC[C@H]1O[C@@H](n2ncc(=O)[nH]c2=O)[C@H](OC(C)=O)[C@@H]1OC(C)=O | inactive |  | inactive |  | inactive | inactive | inactive |  | inactive | 0.944 µM (active) |  | -1.52% (inactive)
COc1cc(C(=O)N2CCCCCCC2)cc(OC)c1OC | inactive | inactive | inactive | 0.115% (inactive) | inactive | inactive | inactive | inactive | inactive |  |  | 
